Laboratory results published in PubChem BioAssay.
Active and inactive are the calls of the source.

Experiments:
[1] = system: Plasmodium falciparum Sir2 (PF13_0152, Sir2A); assay: Plasmodium falciparum Sir2A binding compounds – biochemical, small-molecule microarray, 635 nm fluorescence, primary screen (AID 1098); conditions: fluorescence 635 nm, higher = more signal;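 note: score merges spot fluorescence intensity with its signal-to-noise ratio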
[2] = probe aDKK1 binding to arrayed compounds – biochemical, biotinylated probe, 635/667 nm fluorescence, primary screen (AID 1099); conditions: small-molecule microarray, higher = more signal;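 note: score merges 667nm spot fluorescence with signal to noise across triplicate slides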
[3] = probe aCHRDL2 binding to arrayed compounds – biochemical, biotinylated probe, 635/667 nm fluorescence, primary screen (AID 1100); conditions: small-molecule microarray, higher = more signal
[4] = change in splice reporter luminescence, either direction, cell-based, HEK293, spliceosome inhibition project, primary screen (AID 1101); conditions: HEK293 splicing luciferase reporter, 24 h, higher = more signal, called active from +8 up or from −8 down;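 note: HEK293 cells carrying a splicing-competent luciferase reporter gene; test concentration not given here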
[5] = target: Fibroblast growth factor 10 (Homo sapiens) (UniProt O15520); assay: compounds binding fibroblast growth factor 10 – biochemical, small-molecule microarray, 635 nm fluorescence, primary screen (AID 1102); conditions: FGF10 binding, fluorescence 635 nm, higher = more signal
Sequence of Fibroblast growth factor 10 (Homo sapiens) (O15520 whole entry, looked up): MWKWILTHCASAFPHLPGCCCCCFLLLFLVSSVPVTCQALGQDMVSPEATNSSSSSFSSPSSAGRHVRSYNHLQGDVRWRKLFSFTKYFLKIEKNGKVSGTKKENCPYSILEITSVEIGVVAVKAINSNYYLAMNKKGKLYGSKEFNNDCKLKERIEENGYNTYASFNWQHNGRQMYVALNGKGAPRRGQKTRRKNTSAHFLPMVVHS

[6] = system: glycogen synthase kinase-3 (GSK3A per assay name; protocol says GSK3B); assay: compounds binding glycogen synthase kinase-3 – biochemical, small-molecule microarray, 635 nm fluorescence, GSK3A, primary screen (AID 1103); conditions: fluorescence 635 nm, higher = more signal; note: the record names both GSK3A and GSK3B
[7] = target: Epidermal growth factor receptor (Homo sapiens) (UniProt P00533); assay: compounds binding epidermal growth factor receptor – biochemical, small-molecule microarray, 635 nm fluorescence, primary screen (AID 1104); conditions: EGFR binding, higher = more signal;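 note: score merges 667 nm emission intensity with spot signal to noise over triplicate slides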
Sequence of Epidermal growth factor receptor (Homo sapiens) (P00533 whole entry, looked up): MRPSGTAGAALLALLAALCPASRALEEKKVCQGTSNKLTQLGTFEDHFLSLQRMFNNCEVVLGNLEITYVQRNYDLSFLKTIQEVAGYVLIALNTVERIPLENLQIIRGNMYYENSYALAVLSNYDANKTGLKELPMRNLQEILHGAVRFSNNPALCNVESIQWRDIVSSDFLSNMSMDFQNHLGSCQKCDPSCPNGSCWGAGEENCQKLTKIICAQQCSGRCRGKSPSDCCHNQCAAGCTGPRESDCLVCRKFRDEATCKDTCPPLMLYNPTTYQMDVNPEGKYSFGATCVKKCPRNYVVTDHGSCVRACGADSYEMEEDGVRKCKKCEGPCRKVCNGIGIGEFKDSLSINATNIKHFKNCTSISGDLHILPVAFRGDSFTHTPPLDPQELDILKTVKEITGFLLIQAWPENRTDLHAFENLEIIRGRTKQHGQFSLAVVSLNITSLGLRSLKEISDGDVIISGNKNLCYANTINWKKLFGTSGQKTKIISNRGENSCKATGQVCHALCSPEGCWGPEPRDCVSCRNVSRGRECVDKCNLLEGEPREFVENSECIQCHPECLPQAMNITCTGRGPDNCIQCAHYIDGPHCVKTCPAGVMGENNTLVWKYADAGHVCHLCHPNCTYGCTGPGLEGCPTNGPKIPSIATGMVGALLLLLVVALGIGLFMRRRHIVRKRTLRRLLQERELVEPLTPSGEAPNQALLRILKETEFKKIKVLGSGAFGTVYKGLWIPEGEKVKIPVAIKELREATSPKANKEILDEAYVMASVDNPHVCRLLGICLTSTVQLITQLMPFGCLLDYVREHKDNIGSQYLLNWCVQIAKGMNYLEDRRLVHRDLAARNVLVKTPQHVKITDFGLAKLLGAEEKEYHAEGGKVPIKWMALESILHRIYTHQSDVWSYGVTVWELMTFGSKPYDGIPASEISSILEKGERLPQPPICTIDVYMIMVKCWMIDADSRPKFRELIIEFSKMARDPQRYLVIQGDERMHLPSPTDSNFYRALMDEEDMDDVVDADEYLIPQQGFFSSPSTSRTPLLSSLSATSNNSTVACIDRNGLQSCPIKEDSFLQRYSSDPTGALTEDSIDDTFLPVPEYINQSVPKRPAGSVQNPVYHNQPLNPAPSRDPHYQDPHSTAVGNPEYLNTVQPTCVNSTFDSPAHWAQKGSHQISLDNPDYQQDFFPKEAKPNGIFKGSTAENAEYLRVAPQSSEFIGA

[8] = target: Follistatin-related protein 3 (Homo sapiens) (UniProt O95633); assay: compounds binding follistatin-related protein 3 – biochemical, small-molecule microarray, 635 nm fluorescence, primary screen (AID 1105); conditions: FSTL3 binding, higher = more signal;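 note: score merges emission near 667 nm and signal to noise per printed spot across three slides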
Sequence of Follistatin-related protein 3 (Homo sapiens) (O95633 whole entry, looked up): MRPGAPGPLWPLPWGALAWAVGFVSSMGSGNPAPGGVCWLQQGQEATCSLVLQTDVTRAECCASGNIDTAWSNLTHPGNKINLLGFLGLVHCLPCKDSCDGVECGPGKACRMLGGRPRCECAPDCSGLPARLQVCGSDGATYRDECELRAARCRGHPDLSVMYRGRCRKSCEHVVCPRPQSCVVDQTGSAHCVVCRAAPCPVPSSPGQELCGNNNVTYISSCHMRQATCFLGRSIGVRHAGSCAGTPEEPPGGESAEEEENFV

[9] = target: Dickkopf-related protein 1 (Homo sapiens) (UniProt O94907); assay: small molecules binding DKK1 protein – biochemical, small-molecule microarray, 635 nm fluorescence scan, primary screen (AID 1106); conditions: higher = more signal;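 note: score merges emission near 667 nm with signal to noise over three replicate slides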
Sequence of Dickkopf-related protein 1 (Homo sapiens) (O94907 whole entry, looked up): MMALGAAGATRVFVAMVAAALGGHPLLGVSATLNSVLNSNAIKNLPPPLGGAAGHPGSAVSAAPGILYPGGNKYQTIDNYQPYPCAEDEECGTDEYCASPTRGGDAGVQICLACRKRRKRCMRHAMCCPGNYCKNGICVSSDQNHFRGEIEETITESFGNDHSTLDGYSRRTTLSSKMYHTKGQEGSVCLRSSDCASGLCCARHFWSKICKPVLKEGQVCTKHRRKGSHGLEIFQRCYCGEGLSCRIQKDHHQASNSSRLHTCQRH

[10] = system: Inhibin beta A chain (activin A); assay: small molecules binding activin A – biochemical, small-molecule microarray, 635 nm fluorescence scan, primary screen (AID 1107); conditions: INHBA, higher = more signal;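 note: mouse activin A protein probed at 4.33 µg/mL on printed slides; score merges bound-protein fluorescence near 667 nm with spot signal-to-noise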
[11] = system: Human papillomavirus type 1a protein E7 (residues 44-93); assay: small molecules binding HPV E7 44-93 – biochemical, small-molecule microarray, residues 44-93, 635 nm fluorescence, primary screen (AID 1108); conditions: fluorescence 635 nm, higher = more signal;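 note: E7 fragment applied at 1 µg/mL in TBST for 1 h at 4 C; score combines spot fluorescence with its signal to noise ratio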
[12] = hepatitis C replication reporter changes, two-sided – Huh7 cells, luciferase reporter, HCV replication inhibitor project, primary screen (AID 1109); conditions: Huh7 HCV replicon luciferase reporter, 48 h; higher = more signal;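 note: huh7 hepatoma cells harbouring a luciferase neomycin HCV replicon reporter; luciferase luminescence as measure of HCV replicon replication; test concentration not given here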
[13] = target: Left-right determination factor 2 (Homo sapiens) (UniProt O00292); assay: small molecules binding LEFTY2 protein – biochemical, small-molecule microarray, 635 nm fluorescence scan, primary screen (AID 1110); conditions: higher = more signal
Sequence of Left-right determination factor 2 (Homo sapiens) (O00292 whole entry, looked up): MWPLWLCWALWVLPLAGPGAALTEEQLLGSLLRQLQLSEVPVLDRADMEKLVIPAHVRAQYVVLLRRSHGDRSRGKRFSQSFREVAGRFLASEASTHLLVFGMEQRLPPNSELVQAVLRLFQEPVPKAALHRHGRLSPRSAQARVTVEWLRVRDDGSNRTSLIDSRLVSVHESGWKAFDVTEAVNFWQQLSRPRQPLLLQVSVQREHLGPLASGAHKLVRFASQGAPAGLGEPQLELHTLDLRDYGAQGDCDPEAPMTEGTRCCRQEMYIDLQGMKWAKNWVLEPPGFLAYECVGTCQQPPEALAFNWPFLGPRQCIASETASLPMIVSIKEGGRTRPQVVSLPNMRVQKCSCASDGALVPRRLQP

[14] = target: Calmodulin-1 (Homo sapiens) (UniProt P0DP23); assay: small molecules binding calmodulin-1 with EGTA – biochemical, small-molecule microarray, Cy5-labelled CALM1, profiling panel (AID 1111); conditions: Cy5-CALM1 binding fluorescence, higher = more signal;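 note: labelled calmodulin applied in Tris saline Tween buffer holding calcium plus EGTA and DTT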
[15] = target: Calmodulin-1 (Homo sapiens) (UniProt P0DP23); assay: small molecules binding Ca-loaded calmodulin-1 – biochemical, small-molecule microarray, Cy5-labelled CALM1, plus calcium, artefact control for SMM control-protein annotation, profiling panel (AID 1112); conditions: Cy5-CALM1 binding fluorescence, higher = more signal;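 note: score merges spot fluorescence with signal to noise from triplicate slides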
[16] = probe aWnt5a binding to arrayed compounds – biochemical, biotinylated probe, 635/667 nm fluorescence, primary screen (AID 1113); conditions: small-molecule microarray, higher = more signal;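 note: score merges 667 nm fluorescence intensity with signal-to-noise per printed feature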
[17] = probe aShh binding to arrayed compounds – biochemical, biotinylated probe, 635/667 nm fluorescence, primary screen (AID 1114); conditions: small-molecule microarray, higher = more signal;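 note: probe is biotin-labelled aShh protein from a stem cell growth factor screen; measures binding of labelled protein to compounds printed on the slide; score merges feature fluorescence at 667 nm with signal-to-noise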
[18] = probe aNog binding to arrayed compounds – biochemical, biotinylated probe, 635/667 nm fluorescence, primary screen (AID 1115); conditions: small-molecule microarray, higher = more signal;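 note: probe is biotinylated aNog protein used at 0.15 µg/mL for 1 h at 4 C; z-score combines 667 nm fluorescence of each spot with its signal to noise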
[19] = target: Torsin-1A-interacting protein 1 (Homo sapiens) (UniProt Q5JTV8); assay: compound microarray binding of lysate hLAP1 – cell lysate, small-molecule microarray, COS7 lysate, 635/667 nm fluorescence, primary screen (AID 1116); conditions: 635 nm fluorescence, higher = more signal
Sequence of Torsin-1A-interacting protein 1 (Homo sapiens) (Q5JTV8 whole entry, looked up): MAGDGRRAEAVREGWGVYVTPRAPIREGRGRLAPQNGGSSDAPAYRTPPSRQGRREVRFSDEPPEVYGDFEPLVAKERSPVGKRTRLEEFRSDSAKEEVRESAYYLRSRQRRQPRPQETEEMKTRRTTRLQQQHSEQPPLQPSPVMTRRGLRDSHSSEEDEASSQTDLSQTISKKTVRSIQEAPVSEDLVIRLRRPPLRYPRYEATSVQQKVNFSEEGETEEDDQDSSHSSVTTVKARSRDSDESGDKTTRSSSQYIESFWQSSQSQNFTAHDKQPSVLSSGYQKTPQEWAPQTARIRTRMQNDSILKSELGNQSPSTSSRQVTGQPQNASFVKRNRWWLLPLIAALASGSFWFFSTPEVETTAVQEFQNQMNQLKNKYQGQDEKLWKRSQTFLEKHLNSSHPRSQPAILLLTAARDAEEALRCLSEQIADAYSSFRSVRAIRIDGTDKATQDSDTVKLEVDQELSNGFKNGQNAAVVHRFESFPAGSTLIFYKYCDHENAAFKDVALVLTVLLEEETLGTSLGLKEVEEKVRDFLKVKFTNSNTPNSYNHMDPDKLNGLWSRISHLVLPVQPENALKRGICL

[20] = target: Alpha-bungarotoxin (Bungarus multicinctus) (UniProt P60615); assay: compounds binding labelled alpha-BTX control protein – biochemical, small-molecule microarray, Alexa647 label, 635/667 nm fluorescence, artefact control for SMM control protein annotation, profiling panel (AID 1117); conditions: alpha-BTX-A647 binding fluorescence, higher = more signal
Sequence of Alpha-bungarotoxin (Bungarus multicinctus) (P60615 whole entry, looked up): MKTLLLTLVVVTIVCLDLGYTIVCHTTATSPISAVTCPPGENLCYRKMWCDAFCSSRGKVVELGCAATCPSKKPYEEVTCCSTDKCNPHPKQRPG

Row | SMILES | composite z-score [1] | composite z-score [2] | composite z-score [3] | z-score [4] | composite z-score [5] | composite z-score [6] | composite z-score [7] | composite z-score [8] | composite z-score [9] | composite z-score [10] | composite z-score [11] | z-score [12] | composite z-score [13] | composite z-score [14] | composite z-score [15] | composite z-score [16] | composite z-score [17] | composite z-score [18] | composite z-score [19] | composite z-score [20]
1 | CCCCc1cn(C[C@H](Cc2ccccc2)NC(=O)N[C@H](CO)CCc2oc(C(C)=O)c(C(=O)OC)c2C(=O)OC)nn1 | 0.595 | -0.164 | -0.22 | -0.949 (inactive) | 1.04 | 1.02 | 0.717 | 1.4 | 0.485 | -0.0075 | 1.39 | -0.639 | 1.26 | 0.451 | -0.693 | -0.0045 | 0.184 | -0.0965 | 0.644 | 0.463
2 | COCCOC(=O)N1C(=O)[C@@]2(c3cc(C#Cc4ccc(OC)cc4)ccc31)[C@H](c1ccc(O)cc1)N1[C@H](c3ccccc3)[C@H](c3ccccc3)OC(=O)[C@H]1[C@@H]2C(=O)NC[C@H](O)c1ccccc1 | 1.47 | -0.0755 | -0.378 | -1.68 (inactive) | 1.42 | 1.31 | 0.769 | 1.4 | 0.811 | 0.113 | 1.44 | -2.2 | 0.598 | 1.18 | -0.209 | 0.0809 | 0.692 | -0.467 | 0.681 | 1.54
3 | CC(C)OC(=O)C=C1C[C@@H](c2ccccc2C(F)(F)F)O[C@@H](c2ccccc2C(F)(F)F)O1 | 0.192 | -0.0017 | 0.0563 | -0.723 (inactive) | 0.417 | 0.163 | 0.337 | 0.332 | 0.25 | 0.266 | 0.706 | -0.384 | 0.351 | -0.21 | -0.624 | -0.13 | -0.2 | 0.0234 | -0.281 | 0.497
4 | CCCCCCC#C[Si](O[C@H](c1ccccc1)c1cn([C@H](CO)Cc2ccccc2)nn1)(C(C)C)C(C)C | 0.984 | -0.35 | -0.101 | -0.77 (inactive) | 0.629 | 0.166 | -0.525 | -0.25 | -0.15 | -0.33 | 0.205 | -0.462 | -0.154 | -0.27 | 0.105 | -0.096 | 0.298 | -0.443 | 0.8 | -0.218
5 | CN(C)CCCNC(=O)[C@@]1(C)c2ccccc2C(=O)N(Cc2cc(F)cc(C(F)(F)F)c2)[C@H]1c1ccc(CO)cc1 | 1.34 | -0.226 | 0.682 | -0.249 (inactive) | -1.23 | -0.465 | -1.63 | -1.19 | -0.878 | 0.376 | -0.0947 | -1.8 | -1.66 | -0.483 | -0.643 | -0.251 | 0.0121 | 0.338 | -0.94 | 1.32
6 | COCC(=C=CC[C@@H](O)c1ccccc1OCCO)C[C@@H](O)c1cc(Cl)cc(Cl)c1O | 0.781 | -0.174 | -0.607 | -0.458 (inactive) | 1.23 | 1.28 | 0.334 | 1.23 | 0.317 | 0.495 | 1.44 | -2.21 | 0.635 | 0.362 | -0.534 | -0.126 | -0.14 | -0.0863 | 0.704 | 0.792
7 | CCCCC=C[C@@H](NC(=O)Oc1cccc(C(F)(F)F)c1)c1ccccc1 | 0.495 | 1.45 | 0.879 | -1.75 (inactive) | 1.09 | 0.992 | 0.185 | 0.719 | -0.432 | 1.16 | 1.18 | -1.07 | -0.143 | 1.85 | 1.11 | 1.04 | 1.97 | 0.59 | 0.503 | 1.62
8 | NCCCCCNC(=O)[C@@H]1C[C@@H]2C(=O)N[C@@H](Cc3ccccc3)C(=O)N2[C@@H]1c1cccc(OCCO)c1 | 1.14 | 0.53 | 0.359 | -0.0581 (inactive) | 0.519 | 0.232 | -0.235 | -0.374 | 0.378 | 0.619 | 0.762 | -0.988 | -0.178 | 0.429 | 0.791 | 0.404 | -0.0652 | 0.0256 | 0.362 | 1.69
9 | CCN(CC)c1ccc(N2CC=CC34O[C@@H]5/C=C\CCC(C)OC(=O)C5[C@H]3C(=O)N(C(CO)C(C)C)[C@@H]4C2=O)cc1 (stereo not given in full) | 0.492 | -0.204 | 0.0959 | -0.208 (inactive) | -0.709 | -0.806 | -0.532 | -1.1 | -0.41 | 1.15 | -0.0747 | -0.668 | -0.896 | -0.55 | -0.866 | -0.062 | 0.214 | -0.287 | -0.251 | 0.174
10 | COCCOC(=O)N1C(=O)[C@@]2(c3cc(C#CCCO)ccc31)[C@H](c1ccc(OCCO)cc1)N1[C@H](c3ccccc3)[C@H](c3ccccc3)OC(=O)[C@H]1[C@@H]2C(=O)N1CCN(c2ncccn2)CC1 | 0.732 | -0.104 | 0.27 | 0.319 (inactive) | 1.03 | 1.31 | 0.629 | 1.39 | 0.783 | 0.845 | 1.37 | -1.46 | 0.781 | 1.33 | -0.243 | -0.131 | -0.0035 | -0.483 | 0.398 | 0.582
11 | COc1ccc([C@H]2C[C@H]3C(Br)=C[C@@H]2C(=O)[C@]32CO2)cc1 | 0.0371 | -0.308 | -0.193 | -0.613 (inactive) | -0.105 | -0.515 | 0.427 | 0.202 | 1.03 | 1.52 | -0.693 | -2.46 | 0.446 | -0.0833 | -0.798 | 0.0136 | -0.138 | -0.158 | 0.252 | 0.29
